# Measurements reported in paper PMC11006913.
# Residue numbers refer to the chain shown, from its start.
# What was measured:
# Assay in all cases: PBM; 200 nM protein, PBS
# Conditions in all cases: dsDNA, one strand shown
# [1] = biological target: T1, VENTX (Homo sapiens, UniProt O95231 78-163, R121Q)
# T1 sequence: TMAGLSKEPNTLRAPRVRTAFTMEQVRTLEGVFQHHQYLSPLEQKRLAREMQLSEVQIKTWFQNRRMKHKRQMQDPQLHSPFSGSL
# [2] = biological target: PRRX1 (Homo sapiens, UniProt P54821 80-166, F113S)
# [3] = biological target: T2, VENTX (Homo sapiens, UniProt O95231 78-163, Y115F)
# T2 sequence: T1 sequence with Y38F, Q44R
# [4] = biological target: HOXA2 (Homo sapiens, UniProt O43364 129-215, R185T)
# [5] = biological target: MSX2 (Homo sapiens, UniProt P35548 130-214, R199I)
# [6] = biological target: T3, PAX4 (Homo sapiens, UniProt O43316 9-242, R200Q)
# T3 sequence: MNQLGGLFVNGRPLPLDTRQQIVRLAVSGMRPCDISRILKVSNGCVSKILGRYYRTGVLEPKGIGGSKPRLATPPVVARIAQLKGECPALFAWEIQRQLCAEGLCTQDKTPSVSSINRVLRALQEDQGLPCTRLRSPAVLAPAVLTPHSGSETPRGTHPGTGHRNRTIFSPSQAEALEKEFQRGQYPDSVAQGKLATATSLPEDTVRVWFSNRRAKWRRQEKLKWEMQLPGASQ
# [7] = biological target: T4, PAX4 (Homo sapiens, UniProt O43316 9-242, F177V)
# T4 sequence: T3 sequence with F169V, Q192R
# [8] = biological target: MSX2 (Homo sapiens, UniProt P35548 130-214)
# [9] = biological target: T5, PAX4 (Homo sapiens, UniProt O43316 9-242, F177Y)
# T5 sequence: T3 sequence with F169Y, Q192R
# [10] = biological target: MSX2 (Homo sapiens, UniProt P35548 130-214, F161Y)
# [11] = biological target: VAX1 (Homo sapiens, UniProt Q5SQQ9 86-172, T142I)
# [12] = biological target: HOXA4 (Homo sapiens, UniProt Q00056 201-287, W262F)
# [13] = biological target: PRRX1 (Homo sapiens, UniProt P54821 80-166)
# [14] = biological target: VAX1 (Homo sapiens, UniProt Q5SQQ9 86-172, K157R)
# [15] = biological target: HOXA4 (Homo sapiens, UniProt Q00056 201-287, W262R)
# [16] = biological target: HOXA4 (Homo sapiens, UniProt Q00056 201-287, R217L)
# [17] = biological target: HOXA4 (Homo sapiens, UniProt Q00056 201-287)
# [18] = biological target: HOXB4 (Homo sapiens, UniProt P17483 148-234, V174I)
# Sequence of HOXB4 (P17483 148-234 V174I): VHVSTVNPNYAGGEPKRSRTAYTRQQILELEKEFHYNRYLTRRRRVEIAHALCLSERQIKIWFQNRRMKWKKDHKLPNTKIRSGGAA
# Sequence of PRRX1 (Homo sapiens, UniProt P54821 80-166) (P54821 80-166): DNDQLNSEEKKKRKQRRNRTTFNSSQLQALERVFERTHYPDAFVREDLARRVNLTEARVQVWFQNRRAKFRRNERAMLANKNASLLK
# Sequence of MSX2 (Homo sapiens, UniProt P35548 130-214) (P35548 130-214): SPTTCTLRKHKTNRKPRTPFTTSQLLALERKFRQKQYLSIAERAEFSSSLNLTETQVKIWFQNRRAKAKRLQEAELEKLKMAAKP
# Sequence of MSX2 (Homo sapiens, UniProt P35548 130-214, F161Y) (P35548 130-214 F161Y): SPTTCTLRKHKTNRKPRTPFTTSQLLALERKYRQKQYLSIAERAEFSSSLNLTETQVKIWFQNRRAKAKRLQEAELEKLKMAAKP
# Sequence of HOXA4 (Homo sapiens, UniProt Q00056 201-287, W262F) (Q00056 201-287 W262F): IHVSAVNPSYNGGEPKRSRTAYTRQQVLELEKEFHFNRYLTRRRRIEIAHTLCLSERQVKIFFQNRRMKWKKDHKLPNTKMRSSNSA
# Sequence of PRRX1 (Homo sapiens, UniProt P54821 80-166, F113S) (P54821 80-166 F113S): as the sequence (P54821 80-166) above, with F34S counted along it
# Sequence of MSX2 (Homo sapiens, UniProt P35548 130-214, R199I) (P35548 130-214 R199I): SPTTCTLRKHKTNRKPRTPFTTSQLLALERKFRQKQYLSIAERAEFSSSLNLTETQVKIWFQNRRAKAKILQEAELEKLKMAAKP
# Sequence of HOXA2 (O43364 129-215 R185T): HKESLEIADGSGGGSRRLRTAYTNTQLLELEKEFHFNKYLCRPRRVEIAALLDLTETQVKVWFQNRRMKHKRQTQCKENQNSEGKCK
# Sequence of HOXA4 (Homo sapiens, UniProt Q00056 201-287, R217L) (Q00056 201-287 R217L): as the sequence (Q00056 201-287 W262F) above, with R17L, F62W counted along it
# Sequence of VAX1 (Homo sapiens, UniProt Q5SQQ9 86-172, K157R) (Q5SQQ9 86-172 K157R): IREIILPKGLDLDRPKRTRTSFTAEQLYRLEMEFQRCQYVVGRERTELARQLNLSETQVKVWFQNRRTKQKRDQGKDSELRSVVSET
# Sequence of HOXA4 (Homo sapiens, UniProt Q00056 201-287, W262R) (Q00056 201-287 W262R): as the sequence (Q00056 201-287 W262F) above, with F62R counted along it
# Sequence of VAX1 (Homo sapiens, UniProt Q5SQQ9 86-172, T142I) (Q5SQQ9 86-172 T142I): as the sequence (Q5SQQ9 86-172 K157R) above, with T57I, R72K counted along it
# Sequence of HOXA4 (Homo sapiens, UniProt Q00056 201-287) (Q00056 201-287): as the sequence (Q00056 201-287 W262F) above, with F62W counted along it
sequence,measurement,setting,value
AATTAGTG,binding signal,[1],"11.9 upbm affinity estimate (log intensity, higher = more binding, comparable within an allelic series)"
same,binding signal,[2],"11.2 upbm affinity estimate (log intensity, higher = more binding, comparable within an allelic series)"
same,binding signal,[3],"11.7 upbm affinity estimate (log intensity, higher = more binding, comparable within an allelic series)"
same,binding signal,[4],"12.8 upbm affinity estimate (log intensity, higher = more binding, comparable within an allelic series)"
same,binding signal,[5],"12.6 upbm affinity estimate (log intensity, higher = more binding, comparable within an allelic series)"
same,binding signal,[6],"12.3 upbm affinity estimate (log intensity, higher = more binding, comparable within an allelic series)"
same,binding signal,[7],"10.6 upbm affinity estimate (log intensity, higher = more binding, comparable within an allelic series)"
same,binding signal,[8],"13.5 upbm affinity estimate (log intensity, higher = more binding, comparable within an allelic series)"
same,binding signal,[9],"11.1 upbm affinity estimate (log intensity, higher = more binding, comparable within an allelic series)"
same,binding signal,[10],"13.2 upbm affinity estimate (log intensity, higher = more binding, comparable within an allelic series)"
same,binding signal,[11],"12.6 upbm affinity estimate (log intensity, higher = more binding, comparable within an allelic series)"
same,binding signal,[12],"11.6 upbm affinity estimate (log intensity, higher = more binding, comparable within an allelic series)"
same,binding signal,[13],"13.3 upbm affinity estimate (log intensity, higher = more binding, comparable within an allelic series)"
same,binding signal,[14],"12.8 upbm affinity estimate (log intensity, higher = more binding, comparable within an allelic series)"
ATTAATGC,binding signal,[6],"11.7 upbm affinity estimate (log intensity, higher = more binding, comparable within an allelic series)"
same,binding signal,[7],"10.4 upbm affinity estimate (log intensity, higher = more binding, comparable within an allelic series)"
same,binding signal,[9],"11 upbm affinity estimate (log intensity, higher = more binding, comparable within an allelic series)"
CAATTACG,binding signal,[15],"10.4 upbm affinity estimate (log intensity, higher = more binding, comparable within an allelic series)"
same,binding signal,[16],"11.6 upbm affinity estimate (log intensity, higher = more binding, comparable within an allelic series)"
same,binding signal,[5],"12.5 upbm affinity estimate (log intensity, higher = more binding, comparable within an allelic series)"
same,binding signal,[17],"13.1 upbm affinity estimate (log intensity, higher = more binding, comparable within an allelic series)"
same,binding signal,[8],"13.7 upbm affinity estimate (log intensity, higher = more binding, comparable within an allelic series)"
same,binding signal,[10],"13.4 upbm affinity estimate (log intensity, higher = more binding, comparable within an allelic series)"
same,binding signal,[12],"10.9 upbm affinity estimate (log intensity, higher = more binding, comparable within an allelic series)"
same,binding signal,[14],"12.3 upbm affinity estimate (log intensity, higher = more binding, comparable within an allelic series)"
AATTAACG,binding signal,[1],"11.7 upbm affinity estimate (log intensity, higher = more binding, comparable within an allelic series)"
same,binding signal,[2],"11.1 upbm affinity estimate (log intensity, higher = more binding, comparable within an allelic series)"
same,binding signal,[3],"11.5 upbm affinity estimate (log intensity, higher = more binding, comparable within an allelic series)"
same,binding signal,[16],"12.1 upbm affinity estimate (log intensity, higher = more binding, comparable within an allelic series)"
same,binding signal,[5],"12.2 upbm affinity estimate (log intensity, higher = more binding, comparable within an allelic series)"
same,binding signal,[6],"12 upbm affinity estimate (log intensity, higher = more binding, comparable within an allelic series)"
same,binding signal,[7],"10.6 upbm affinity estimate (log intensity, higher = more binding, comparable within an allelic series)"
same,binding signal,[9],"11 upbm affinity estimate (log intensity, higher = more binding, comparable within an allelic series)"
same,binding signal,[12],"11.6 upbm affinity estimate (log intensity, higher = more binding, comparable within an allelic series)"
same,binding signal,[13],"13.3 upbm affinity estimate (log intensity, higher = more binding, comparable within an allelic series)"
TAATTGAA,binding signal,[2],"11.2 upbm affinity estimate (log intensity, higher = more binding, comparable within an allelic series)"
same,binding signal,[4],"12.5 upbm affinity estimate (log intensity, higher = more binding, comparable within an allelic series)"
same,binding signal,[18],"13.6 upbm affinity estimate (log intensity, higher = more binding, comparable within an allelic series)"
same,binding signal,[5],"12.5 upbm affinity estimate (log intensity, higher = more binding, comparable within an allelic series)"
same,binding signal,[8],"13.6 upbm affinity estimate (log intensity, higher = more binding, comparable within an allelic series)"
same,binding signal,[10],"13.2 upbm affinity estimate (log intensity, higher = more binding, comparable within an allelic series)"
same,binding signal,[13],"13.3 upbm affinity estimate (log intensity, higher = more binding, comparable within an allelic series)"
